For eight molecules, SARS-CoV-2 infection rate results are on record in the supplement of paper PMC13380429.

Molecules are shown by their SMILES.

This assay has as its system Vero E6 infected with SARS-CoV-2. Kind of assay: SARS-CoV-2 infection rate relative to infected DMSO; higher = more infection, active = 60 or less. The settings on record: 24 h.
As for `O=C(Nc1ccc(Cl)cc1)Nc1ccc(Cl)c(Cl)c1` [triclocarban] (10 µM), the SARS-CoV-2 infection rate is 98.5% (inactive).
Regarding `COc1ccc(-c2nc3cc(C4=NNC(=O)CC4C)ccc3[nH]2)cc1` (stereo not drawn) [pimobendan] (10 µM), the SARS-CoV-2 infection rate is 94% (inactive).
In the case of `COC(=O)C1=C(C)NC(C)=C(C(=O)OC/C=C/c2ccccc2)C1c1cccc([N+](=O)[O-])c1` (stereo not drawn) [pranidipine] (10 µM) it was 107% (inactive); in that of `O=C(/C=C/c1cccc(S(=O)(=O)Nc2ccccc2)c1)NO` [belinostat] (10 µM), 97.5% (inactive); in that of `CC(C)N(CC[C@H](c1ccccc1)c1cc(CO)ccc1O)C(C)C` [5-hydroxymethyl-tolterodine] (10 µM), 94.5% (inactive).
The figure for `CN1CCN(S(=O)(=O)c2ccc(-c3cnc(N)c(C(=O)Nc4cccnc4)n3)cc2)CC1` (0.833333 µM) is 99% (inactive); for `CC1(C)CCC2=C(O1)c1ccccc1C(=O)C2=O` [beta-lapachone] (10 µM) it is 78.5% (inactive).
In the case of `COc1ccc(-c2oc3cc(OC)ccc3c2C(=O)c2ccc(C#N)cc2)cc1` (10 µM) it was 97% (inactive).
